Data on 20 compounds can be found in ChEMBL document CHEMBL2218924, “A broad activity screen in support of a chemogenomic map for kinase signalling research and drug discovery” (Biochem J, 2013).

Test [1] deals with T1, Serine/threonine-protein kinase 3 (Homo sapiens) (UniProt Q13188).
T1 sequence (whole entry): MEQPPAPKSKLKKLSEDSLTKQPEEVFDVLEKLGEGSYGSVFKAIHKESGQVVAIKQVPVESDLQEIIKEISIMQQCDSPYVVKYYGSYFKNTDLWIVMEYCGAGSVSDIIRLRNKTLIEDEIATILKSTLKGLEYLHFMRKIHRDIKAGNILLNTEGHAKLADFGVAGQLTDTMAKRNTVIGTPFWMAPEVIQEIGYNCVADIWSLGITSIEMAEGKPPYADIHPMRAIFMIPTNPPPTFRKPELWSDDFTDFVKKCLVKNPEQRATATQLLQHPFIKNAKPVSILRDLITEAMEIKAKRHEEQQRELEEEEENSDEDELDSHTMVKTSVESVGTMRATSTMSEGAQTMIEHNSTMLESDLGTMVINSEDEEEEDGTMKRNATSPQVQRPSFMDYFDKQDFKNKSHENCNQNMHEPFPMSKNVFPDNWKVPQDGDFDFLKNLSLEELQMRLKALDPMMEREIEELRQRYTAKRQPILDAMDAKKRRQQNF
To be noted: at 1 µM.

Test [2] addresses T1, Serine/threonine-protein kinase 3 (Homo sapiens). To be noted: at 10 µM.
In test [3] the target is Serine/threonine-protein kinase 24 (Homo sapiens) (UniProt Q9Y6E0). To be noted: at 1 µM.
The target is the same in test [4]. To be noted: at 10 µM.
For test [5], the target named is T2, Tyrosine-protein kinase Mer (Homo sapiens) (UniProt Q12866).
T2 sequence (whole entry): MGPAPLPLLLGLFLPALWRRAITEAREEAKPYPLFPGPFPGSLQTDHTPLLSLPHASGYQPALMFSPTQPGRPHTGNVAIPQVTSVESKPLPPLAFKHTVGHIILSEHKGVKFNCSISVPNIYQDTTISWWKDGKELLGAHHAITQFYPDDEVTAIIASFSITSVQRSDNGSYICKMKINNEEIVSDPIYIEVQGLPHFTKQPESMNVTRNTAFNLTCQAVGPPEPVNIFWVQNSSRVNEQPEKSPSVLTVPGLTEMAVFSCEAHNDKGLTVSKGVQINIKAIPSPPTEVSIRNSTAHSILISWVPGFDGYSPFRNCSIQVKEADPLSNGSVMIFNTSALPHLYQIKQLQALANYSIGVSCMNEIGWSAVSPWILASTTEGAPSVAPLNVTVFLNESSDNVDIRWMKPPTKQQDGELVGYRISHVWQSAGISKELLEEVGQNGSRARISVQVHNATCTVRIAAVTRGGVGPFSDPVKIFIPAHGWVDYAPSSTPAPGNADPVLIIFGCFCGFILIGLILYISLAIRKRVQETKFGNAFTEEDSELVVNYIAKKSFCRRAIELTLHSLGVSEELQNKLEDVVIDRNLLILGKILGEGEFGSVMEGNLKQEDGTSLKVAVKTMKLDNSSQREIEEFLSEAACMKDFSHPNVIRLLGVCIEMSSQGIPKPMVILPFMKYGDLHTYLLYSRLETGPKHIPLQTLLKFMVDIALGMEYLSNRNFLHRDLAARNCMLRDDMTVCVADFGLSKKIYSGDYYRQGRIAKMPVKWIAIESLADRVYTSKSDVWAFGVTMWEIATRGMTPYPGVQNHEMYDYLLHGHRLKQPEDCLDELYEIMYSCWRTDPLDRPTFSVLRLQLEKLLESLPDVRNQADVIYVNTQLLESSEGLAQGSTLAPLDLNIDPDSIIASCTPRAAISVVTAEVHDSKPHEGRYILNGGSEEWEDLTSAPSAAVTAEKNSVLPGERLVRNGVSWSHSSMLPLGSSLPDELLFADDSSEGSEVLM
To be noted: at 1 µM.

The target of test [6] is T2, Tyrosine-protein kinase Mer (Homo sapiens). To be noted: at 10 µM.
Test [7] has as its target Hepatocyte growth factor receptor (Homo sapiens) (UniProt P08581). Conditions: at 1 µM.
For test [8] the target is unchanged. Conditions: at 10 µM.
Test [9] has as its target MAP kinase-interacting serine/threonine-protein kinase 2 (Homo sapiens) (UniProt Q9HBH9). To be noted: at 1 µM.
The target is the same in test [10]. To be noted: at 10 µM.

Sequence of Serine/threonine-protein kinase 24 (Homo sapiens) (Q9Y6E0 whole entry, looked up): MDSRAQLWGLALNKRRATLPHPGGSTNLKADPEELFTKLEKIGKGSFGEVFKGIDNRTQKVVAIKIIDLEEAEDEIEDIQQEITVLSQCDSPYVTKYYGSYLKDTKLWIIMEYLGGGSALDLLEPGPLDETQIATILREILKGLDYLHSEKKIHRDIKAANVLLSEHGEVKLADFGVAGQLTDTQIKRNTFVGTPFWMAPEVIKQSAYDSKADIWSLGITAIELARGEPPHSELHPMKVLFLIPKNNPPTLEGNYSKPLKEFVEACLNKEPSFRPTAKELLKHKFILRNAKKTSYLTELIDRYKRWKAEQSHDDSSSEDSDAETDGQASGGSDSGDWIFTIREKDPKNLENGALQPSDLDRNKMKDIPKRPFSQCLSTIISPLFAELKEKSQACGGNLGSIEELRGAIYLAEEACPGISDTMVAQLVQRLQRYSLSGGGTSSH
Sequence of Hepatocyte growth factor receptor (Homo sapiens) (P08581 whole entry): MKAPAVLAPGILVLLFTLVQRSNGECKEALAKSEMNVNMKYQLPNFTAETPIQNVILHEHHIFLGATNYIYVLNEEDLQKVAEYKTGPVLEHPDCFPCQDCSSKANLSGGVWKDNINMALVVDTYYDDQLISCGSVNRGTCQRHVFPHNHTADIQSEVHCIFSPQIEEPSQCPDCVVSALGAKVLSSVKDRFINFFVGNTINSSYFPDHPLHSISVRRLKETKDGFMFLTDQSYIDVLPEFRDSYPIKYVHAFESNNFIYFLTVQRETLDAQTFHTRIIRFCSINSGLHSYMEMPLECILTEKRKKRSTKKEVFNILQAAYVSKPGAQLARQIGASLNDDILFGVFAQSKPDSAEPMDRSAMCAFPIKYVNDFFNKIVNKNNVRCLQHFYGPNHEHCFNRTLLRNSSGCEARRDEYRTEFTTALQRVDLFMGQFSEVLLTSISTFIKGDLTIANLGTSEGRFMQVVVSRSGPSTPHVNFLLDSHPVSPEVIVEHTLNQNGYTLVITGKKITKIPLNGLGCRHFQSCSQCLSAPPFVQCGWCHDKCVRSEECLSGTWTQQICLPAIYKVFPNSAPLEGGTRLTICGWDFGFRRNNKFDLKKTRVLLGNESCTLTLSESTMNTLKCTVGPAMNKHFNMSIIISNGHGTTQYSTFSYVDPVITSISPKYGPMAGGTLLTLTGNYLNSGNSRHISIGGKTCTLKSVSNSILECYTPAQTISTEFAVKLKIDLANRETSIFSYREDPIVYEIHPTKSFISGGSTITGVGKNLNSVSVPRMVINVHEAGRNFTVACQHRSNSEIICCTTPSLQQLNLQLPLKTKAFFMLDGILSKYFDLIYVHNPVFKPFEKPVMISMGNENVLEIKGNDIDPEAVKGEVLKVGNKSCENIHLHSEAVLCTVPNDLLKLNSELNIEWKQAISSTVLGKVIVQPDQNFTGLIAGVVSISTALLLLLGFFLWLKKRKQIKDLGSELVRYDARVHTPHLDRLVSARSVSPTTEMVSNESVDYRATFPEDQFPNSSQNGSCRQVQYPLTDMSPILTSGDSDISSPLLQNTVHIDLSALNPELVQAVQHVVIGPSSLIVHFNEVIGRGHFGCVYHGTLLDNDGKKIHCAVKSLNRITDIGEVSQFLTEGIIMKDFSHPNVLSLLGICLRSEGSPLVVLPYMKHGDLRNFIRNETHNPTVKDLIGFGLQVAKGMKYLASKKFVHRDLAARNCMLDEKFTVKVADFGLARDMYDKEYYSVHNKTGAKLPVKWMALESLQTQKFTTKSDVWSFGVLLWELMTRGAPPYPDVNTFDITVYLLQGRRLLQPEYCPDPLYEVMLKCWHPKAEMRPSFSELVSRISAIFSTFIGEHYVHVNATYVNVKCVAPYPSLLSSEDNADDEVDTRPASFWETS
Sequence of MAP kinase-interacting serine/threonine-protein kinase 2 (Homo sapiens) (Q9HBH9 whole entry, looked up): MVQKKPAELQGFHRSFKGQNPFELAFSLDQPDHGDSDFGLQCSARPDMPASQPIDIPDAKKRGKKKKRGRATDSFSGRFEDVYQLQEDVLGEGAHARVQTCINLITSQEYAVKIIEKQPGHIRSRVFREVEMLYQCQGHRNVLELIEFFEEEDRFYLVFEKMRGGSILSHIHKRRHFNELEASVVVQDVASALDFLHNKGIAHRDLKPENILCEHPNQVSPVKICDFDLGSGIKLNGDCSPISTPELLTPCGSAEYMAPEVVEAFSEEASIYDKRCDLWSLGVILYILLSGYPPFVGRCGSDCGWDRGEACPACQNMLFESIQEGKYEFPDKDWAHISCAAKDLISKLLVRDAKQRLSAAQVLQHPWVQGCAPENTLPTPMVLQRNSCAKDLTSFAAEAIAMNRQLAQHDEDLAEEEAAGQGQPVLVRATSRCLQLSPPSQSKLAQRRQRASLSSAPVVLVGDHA

Take `Cc1cc2ncc(-c3ccccc3)nc2cc1C`: the residual activity in test [1] was determined as 88%; in test [2], 95%; in test [3] it was 65%; in test [4], 83%; in [5], 107%; in test [6] it was 90%. In addition, the figures for the residual activity in test [7] and in test [8] were 87% and 134%, respectively.
Consider `CC(=O)O/N=C1\C(=C2\C(=O)Nc3cc(Br)ccc32)Nc2ccccc21`, for which the residual activity in [1] came out at 65%; in test [2] it was 18%; in test [3] it was 85%; in test [4], 74%; in test [5] it was 39%; in test [6] it was 6%. In addition, the residual activity came to 89% in test [7], 81% in [8], 101% in [9] and 92% in test [10].
As for `O=C1NC(=O)/C(=C\c2ccc3nccnc3c2)S1`, the residual activity in test [1] stood at 96%; in test [2] it was 100%; in test [3], 57%; in test [4], 55%; in test [5], 111%; in [6], 60%. In addition, the residual activity was found to be 98% in test [7], 94% in test [8], 76% in [9] and 28% in test [10].
As for `Nc1n[nH]c2nnc(-c3c(-c4ccccc4)nn4ccccc34)cc12`, the residual activity was 79% in test [1]; 91% in test [2]; 15% in test [4]; 86% in test [5]; 57% in test [6]; 78% in test [7]. For the same compound, the residual activity turned out to be 88% in test [8], 96% in test [9] and 101% in test [10].
`CO[C@@H]1[C@H](N(C)C(=O)c2ccccc2)C[C@H]2O[C@]1(C)n1c3ccccc3c3c4c(c5c6ccccc6n2c5c31)C(=O)NC4`: the residual activity in test [1] turned out to be 3%; in test [2], 0%; in [3], 17%; in test [4], 7%; in test [5], 8%; in [6], 6%. The residual activity in [7] was determined as 35%; in test [8], 40%; in test [9] it was 44%; in test [10], 27%.
`CN(C)CCCn1cc(C2=C(c3c[nH]c4ccccc34)C(=O)NC2=O)c2ccccc21`: the residual activity in test [1] was found to be 73%; in [2], 17%; in test [3], 27%; in [4], 7%; in [5] it was 60%; in test [6], 11%. For the same compound, the residual activity in test [8] turned out to be 58%.
With `c1ccc(-c2n[nH]c3c2oc2ccccc23)cc1`, the residual activity in test [3] was 66%; in [4], 67%; in [5], 95%; in [6] it was 70%; in [7], 87%; in test [8], 70%. In addition, the results for the residual activity in test [9] and in [10] were 80% and 24%, respectively.
In the case of `Cc1cncc2cccc(S(=O)(=O)N3CCCN(C(=O)CN)C[C@H]3C)c12`, the residual activity worked out at 61% in test [3]; 71% in [4]; 79% in test [5]; 21% in test [6]; 84% in [7]; 123% in test [8]. Also, in [10], the residual activity is 72%.
For `CN(C)c1ccc(/C=C2\C(=O)Nc3ccccc32)cc1`, the residual activity in test [1] was 108%; in test [3], 66%; in test [4] it was 49%; in test [5] it was 51%; in test [6], 36%; in [7], 112%. Further, the residual activity stood at 107% in test [8], 107% in test [9] and 95% in test [10].
`Cn1cc(/C=C2\C(=O)Nc3ccc(S(N)(=O)=O)cc32)c2ccccc21`: the residual activity in test [1] worked out at 27%; in test [2], 6%; in test [3], 69%; in test [4], 63%; in [5] it was 22%; in test [6] it was 16%. Also, the residual activity in [7] was found to be 84%; in test [9], 80%; in [10], 72%.
Turning to `Cc1nc(-c2ccccc2)c(-c2ccncc2)o1`, the residual activity in test [1] was 102%; in test [2] it was 96%; in test [3], 101%; in test [4], 100%; in test [5], 99%; in [6] it was 88%. For the same compound, the residual activity in [7] stood at 128%; in test [8] it was 94%; in test [9] it was 106%; in test [10] it was 77%.
In the case of `COc1cc2ncc(-c3ccccc3)nc2cc1OC`, the residual activity is 100% in test [2]; 65% in [3]; 71% in test [4]; 62% in [6]; 92% in test [7]; 68% in [8].
`COc1cc2ncnc(N3CCN(C(=O)Nc4ccc(Oc5ccccc5)cc4)CC3)c2cc1OC`: the residual activity stood at 98% in test [1]; 86% in test [2]; 98% in [3]; 117% in [4]; 97% in [5]; 60% in test [6]. Besides, the residual activity in [7] amounted to 114%; in [9], 92%; in test [10] it was 64%.
Consider `N#Cc1cnc2cnc(NCc3cccnc3)cc2c1Nc1ccc(F)c(Cl)c1`, for which the residual activity stood at 42% in test [1]; 4% in [2]; 27% in [3]; 15% in test [4]; 98% in [9]; 79% in [10].
In the case of `Cc1nc2cc3nc(-c4cccs4)cnc3cc2n1C`, the residual activity in test [1] came out at 107%; in test [2] it was 87%; in [3] it was 90%; in test [4], 96%; in test [5], 103%; in test [6], 41%. Further, the residual activity in test [7] amounted to 128%; in test [8], 91%; in test [9], 84%; in test [10], 37%.
On to `Cc1cccc(-c2[nH]c(C(C)(C)C)nc2-c2ccc3c(c2)OCO3)n1`, for which the residual activity was determined as 94% in test [2]; 79% in [3]; 72% in [4]; 107% in test [5]; 97% in [6].
As to `N#CC(C#N)=C(N)/C(C#N)=C/c1ccc(O)cc1`, the residual activity came out at 71% in test [3], 67% in test [4], 138% in test [8] and 50% in [10].
With `c1ccc2c(-c3ccncc3)c[nH]c2c1`, the residual activity in [1] was 103%; in [2] it was 81%; in [3] it was 61%; in test [4], 69%; in test [5], 100%; in test [6], 73%. Further, the residual activity in test [8] was determined as 68%; in test [9], 35%; in test [10] it was 9%.
As to `Cn1nc2c3c(cccc31)C(=O)c1ccccc1-2`, the residual activity in [1] came out at 97%; in [3], 74%; in [4], 69%; in [5], 53%; in [6], 21%; in test [8], 84%. Besides, the residual activity was determined as 81% in test [9] and 72% in test [10].
As to `N#CCCc1ccc2c(c1)-c1[nH]c3ccc([N+](=O)[O-])cc3c1CC(=O)N2`, the residual activity was found to be 27% in test [1]; 7% in [2]; 37% in test [3]; 12% in test [4]; 72% in test [9]; 42% in test [10].

The residual activity is the signal under treatment as a percentage of the control signal.
